Nine compounds from PubChem BioAssay (NCI) can be followed below.

Structures are written as SMILES. This is part of a sample that, as a whole, favours compounds with a hit. Of some 83,000 tested, about 20% had one in any assay.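 Single-concentration screen, 48 h exposure, 96-well plates. Endpoint: percent growth. Below 10 = active.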 Values without a mark were called inactive. Calls of active or inactive are those of the source.

Assay in all cases: NCI-60 one-dose screen, 48 h (100 = growth as untreated, 0 = no growth, -100 = all killed)
One assay deals with A549/ATCC NSCLC. The following applies: 10 µM unless noted.
A further assay deals with COLO 205 colon. Particulars: 10 µM.
For the next assay, the system named is MALME-3M melanoma. The following applies: 10 µM unless noted.
The next assay relates to RXF 393 renal. The following applies: 10 µM unless noted.
Another assay deals with UACC-257 melanoma. The following applies: 10 µM unless noted.
A further assay deals with HT29 colon. Particulars: 10 µM unless noted.
For another assay, the system named is U251 CNS. The following applies: 10 µM unless noted.
In another assay the test system is SK-MEL-2 melanoma. The following applies: 10 µM unless noted.
Another assay concerns SN12C renal. The following applies: 10 µM unless noted.
The next assay relates to UO-31 renal. The following applies: 10 µM unless noted.
Another assay concerns CAKI-1 renal. The following applies: 10 µM unless noted.
The subject of a further assay is A498 renal. Particulars: 10 µM unless noted.
In another assay the test system is HL-60(TB) leukemia. The following applies: 10 µM unless noted.
A further assay relates to OVCAR-8 ovarian. Particulars: 10 µM unless noted.
For a further assay, the system named is OVCAR-4 ovarian. The following applies: 10 µM unless noted.
The next assay has as its system SK-OV-3 ovarian. Particulars: 10 µM unless noted.
The subject of a further assay is HS 578T breast. The following applies: 10 µM unless noted.
The subject of another assay is T-47D breast. Particulars: 10 µM unless noted.
A further assay concerns BT-549 breast. Particulars: 10 µM.
Another assay relates to MDA-MB-435 melanoma. The following applies: 10 µM unless noted.

As for `Cc1cc(C)nc(C)c1.[Cl][Hg][Cl]`, the growth with A549/ATCC NSCLC is 97.2%; in the assay with COLO 205 colon, 123%; in the assay with MALME-3M melanoma, 92.8%; in the assay with RXF 393 renal, 124%; in the assay with UACC-257 melanoma, 93.8%; with HT29 colon, 95.7%. The growth in the assay with U251 CNS is 91.6%; in the assay on SK-MEL-2 melanoma, 98.7%; in the assay on SN12C renal it was 104%; in the assay on UO-31 renal, 95.5%; in the assay on CAKI-1 renal it was 96.4%; in the assay on A498 renal, 120%. Moreover, the growth was 93.7% in the assay on HL-60(TB) leukemia; 100% in the assay with OVCAR-8 ovarian; 103% with OVCAR-4 ovarian; 110% in the assay with SK-OV-3 ovarian; 108% in the assay with HS 578T breast; 81.8% with T-47D breast. Also, the growth in the assay with BT-549 breast is 100%; in the assay on MDA-MB-435 melanoma, 83.9%.
With `CC1(C)CC(=O)CC(C)(C)N1N=O`, the growth is 107% in the assay on A549/ATCC NSCLC; 96.2% with COLO 205 colon; 130% with MALME-3M melanoma; 136% in the assay with RXF 393 renal; 104% with UACC-257 melanoma; 99.4% with HT29 colon. Further, the growth with U251 CNS is 118%; in the assay with UO-31 renal, 91.5%; with CAKI-1 renal, 99.9%; with A498 renal, 106%; in the assay with HL-60(TB) leukemia, 77.4%; with OVCAR-4 ovarian, 113%. The growth in the assay on SK-OV-3 ovarian was 105%; in the assay with T-47D breast it was 97.3%; with MDA-MB-435 melanoma, 112%.
Consider `CN1CC2CCC(C1)C2=O`, for which the growth in the assay with A549/ATCC NSCLC was 102%; in the assay on COLO 205 colon, 106%; in the assay with MALME-3M melanoma it was 79.2%; with RXF 393 renal it was 119%; in the assay on UACC-257 melanoma, 102%; in the assay on HT29 colon, 100%. The growth in the assay on U251 CNS was 101%; with SK-MEL-2 melanoma, 95.5%; in the assay on SN12C renal, 99.8%; with UO-31 renal it was 62.7%; in the assay with CAKI-1 renal it was 91.7%; with A498 renal, 110%. Moreover, the growth was 96.3% in the assay with HL-60(TB) leukemia; 103% with OVCAR-4 ovarian; 91.8% in the assay on SK-OV-3 ovarian; 108% in the assay on HS 578T breast; 102% in the assay on T-47D breast; 88.8% in the assay on BT-549 breast.
Turning to `CO[C@@H](c1ccccc1Cl)[C@H](C)OC(N)=O`, the growth in the assay with A549/ATCC NSCLC was 98.4%; with COLO 205 colon, 101%; in the assay with MALME-3M melanoma, 93.5%; with RXF 393 renal, 113%; with UACC-257 melanoma, 91.7%; in the assay on HT29 colon, 106%. For the same compound, the growth in the assay on U251 CNS is 94.1%; in the assay with SK-MEL-2 melanoma, 107%; in the assay on SN12C renal, 106%; in the assay on UO-31 renal, 85.7%; in the assay on CAKI-1 renal, 92.1%; in the assay with A498 renal it was 96.3%. Also, the growth is 106% with HL-60(TB) leukemia; 103% in the assay with OVCAR-8 ovarian; 112% in the assay on OVCAR-4 ovarian; 102% with SK-OV-3 ovarian; 99.9% in the assay with HS 578T breast; 101% in the assay on T-47D breast. Moreover, the growth in the assay on BT-549 breast was 97.2%; with MDA-MB-435 melanoma it was 97.8%.
On to `NC(=O)NC(=O)CI`, for which the growth in the assay on A549/ATCC NSCLC was 98.6%; in the assay on COLO 205 colon, -62.4% (active); in the assay on MALME-3M melanoma, -43.6% (active); with RXF 393 renal, 65%; with UACC-257 melanoma, 79.1%; in the assay on HT29 colon it was 99.1%. In addition, the growth with U251 CNS was 94.7%; in the assay on SK-MEL-2 melanoma, 92.1%; with SN12C renal, 85%; in the assay on A498 renal it was 97.9%; in the assay on HL-60(TB) leukemia, 98.3%; in the assay with OVCAR-8 ovarian it was 101%. In addition, the growth in the assay on OVCAR-4 ovarian was 94.4%; in the assay with SK-OV-3 ovarian it was 111%; in the assay on HS 578T breast, 94.3%; in the assay with T-47D breast, 8.8% (active); with BT-549 breast, 85.8%; in the assay on MDA-MB-435 melanoma, 98.2%.
As to `O=C(O)CC(Br)C(=O)CBr` (configuration not stated), the growth in the assay with A549/ATCC NSCLC is 99.9%; with COLO 205 colon, 109%; in the assay with MALME-3M melanoma, 103%; with RXF 393 renal, 109%; in the assay with UACC-257 melanoma, 102%; in the assay on HT29 colon it was 109%. For the same compound, the growth with U251 CNS is 99.2%; in the assay on SN12C renal, 107%; in the assay on UO-31 renal, 86.1%; with CAKI-1 renal, 95.8%; with A498 renal, 104%; with HL-60(TB) leukemia, 105%. Moreover, the growth in the assay on OVCAR-8 ovarian was 99.4%; with OVCAR-4 ovarian it was 97.2%; with SK-OV-3 ovarian, 106%; with HS 578T breast, 104%; in the assay on T-47D breast, 103%; in the assay on BT-549 breast, 98.2%. The growth with MDA-MB-435 melanoma is 108%.
As to `CC(=O)O[C@H]1CC[C@H]2[C@@H]3CC[C@H]4CC=C(C)C[C@]4(C)[C@H]3CC[C@]12C`, the growth in the assay on A549/ATCC NSCLC is 107%; with COLO 205 colon it was 110%; in the assay with MALME-3M melanoma it was 106%; with RXF 393 renal, 111%; in the assay with UACC-257 melanoma, 111%; in the assay on HT29 colon it was 98.4%. The growth with U251 CNS was 110%; with SK-MEL-2 melanoma, 110%; in the assay on UO-31 renal it was 92.3%; with CAKI-1 renal, 50.7%; in the assay on A498 renal, 104%; in the assay on HL-60(TB) leukemia, 89.9%. Further, the growth with OVCAR-4 ovarian is 104%; with SK-OV-3 ovarian, 102%; in the assay with HS 578T breast, 109%; with T-47D breast it was 92.1%; in the assay on BT-549 breast it was 107%.
For `O=S(=O)(Cl)c1ccccc1` (tested in a mixture with another compound), the growth with A549/ATCC NSCLC was 102%; in the assay with COLO 205 colon, 105%; in the assay on MALME-3M melanoma it was 92.2%; in the assay with RXF 393 renal it was 99.1%; with UACC-257 melanoma, 97.1%; with HT29 colon it was 101%. Also, the growth in the assay with U251 CNS is 93.7%; with SN12C renal it was 102%; in the assay on UO-31 renal, 85%; in the assay with CAKI-1 renal, 109%; with A498 renal it was 85%; in the assay on OVCAR-8 ovarian it was 108%. The growth is 106% in the assay with OVCAR-4 ovarian; 102% in the assay on SK-OV-3 ovarian; 102% with HS 578T breast; 97.7% in the assay on T-47D breast; 99.5% in the assay on BT-549 breast; 115% in the assay on MDA-MB-435 melanoma.
`C[C@@H]1O[C@@H](O[C@H]2CC[C@@]3(C)[C@H](CCC4[C@@H]3C(O)C[C@]3(C)[C@@H](c5ccc(=O)oc5)CC[C@]43O)C2)[C@H](O)[C@H](O)[C@H]1O` (some centres not stated): the growth in the assay on A549/ATCC NSCLC was -83.6% (active); with MALME-3M melanoma it was -45.9% (active); in the assay with RXF 393 renal, -52.3% (active); in the assay on UACC-257 melanoma it was -99.7% (active); in the assay with HT29 colon, -90.4% (active); in the assay with U251 CNS, -97.9% (active). In addition, the growth in the assay on SK-MEL-2 melanoma was -81% (active); with SN12C renal it was -25.3% (active); in the assay on UO-31 renal, -97.3% (active); with CAKI-1 renal it was -68.7% (active); in the assay with A498 renal, -27.9% (active); with OVCAR-4 ovarian, -92.9% (active). For the same compound, the growth is -95.6% (active) in the assay on SK-OV-3 ovarian; -9.52% (active) in the assay with HS 578T breast; -55.6% (active) in the assay with T-47D breast; -89.9% (active) in the assay on BT-549 breast; -76.2% (active) with MDA-MB-435 melanoma.
